Results on nine compounds are retold here after PubChem BioAssay (EPA / NIEHS).

Read-out in experiment [1]: Intercellular Adhesion Molecule 1 (ICAM1), ICAM1 (gene 3383)
The experiment can be described thus: BSK_3C_ICAM1: BioMAP Diversity Plus: 3C Assay for Intercellular Adhesion Molecule 1 (ICAM1) Biomarker Activity (AID 2283003; active means hit-call score of the fitted dose curve at least 0.9, where 1 is the maximum; inactive means score below 0.9). As to conditions: primary human endothelial cells (HUVEC); actives raise or lower the signal. An outline of the steps: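 Primary human umbilical vein endothelial cells in the BioMAP 3C system were exposed to chemicals for 24 h, then ICAM-1 was quantified by ELISA. Activity was fitted bidirectionally against the DMSO negative control baseline.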

The nature of experiment [2]: BSK_3C_Proliferation: Cell Proliferation Assessment in the BioMAP Diversity Plus: 3C Assay (AID 2283006; active means hit-call score of the fitted dose curve at least 0.9, where 1 is the maximum; inactive means score below 0.9;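 further: potency may reflect either rise or fall in cell number versus DMSO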). As to conditions: primary human endothelial cells (HUVEC). The method, boiled down:
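Human umbilical vein endothelial cells were grown sub-confluent and exposed to chemical for 48 h, then fixed with 10% TCA and stained with 0.1% sulforhodamine B; absorbance at 560 nm gave relative cell number, fitted bidirectionally against DMSO baseline.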

Experiment [3] deals with Peroxisome proliferator-activated receptor gamma (Homo sapiens) (UniProt P37231). The experiment in a line: ATG_PPARg_TRANS: Attagene TRANS-FACTORIAL HepG2 Assay for human Peroxisome Proliferator-activated Receptor-gamma (PPARg) (AID 2283007). An outline of the steps:
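Read-out: reporter mRNA induction, detected by fluorescence after RT-PCR and capillary electrophoresis. Transiently transfected human HepG2 liver cells carrying a chimeric NR-Gal4 construct were dosed for 24 h; activity was fitted upward relative to DMSO.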

The target in experiment [4] is Nuclear receptor subfamily 1 group I member 2 (Homo sapiens) (UniProt O75469). The experiment can be described thus: ATG_PXR_TRANS: Attagene TRANS-FACTORIAL HepG2 Assay for human Pregnane X Receptor (PXR) (AID 2283008). The method, boiled down: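 HepG2 cells transiently transfected with GAL4-UAS reporter units and PXR-Gal4 chimera, exposed 24 h. Reporter mRNA quantified by RT-PCR, fluorescent labelling, HpaI digestion and capillary electrophoresis; gain of signal vs DMSO.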
Sequence of Nuclear receptor subfamily 1 group I member 2 (Homo sapiens) (O75469 whole entry, looked up, the tested form may be a part): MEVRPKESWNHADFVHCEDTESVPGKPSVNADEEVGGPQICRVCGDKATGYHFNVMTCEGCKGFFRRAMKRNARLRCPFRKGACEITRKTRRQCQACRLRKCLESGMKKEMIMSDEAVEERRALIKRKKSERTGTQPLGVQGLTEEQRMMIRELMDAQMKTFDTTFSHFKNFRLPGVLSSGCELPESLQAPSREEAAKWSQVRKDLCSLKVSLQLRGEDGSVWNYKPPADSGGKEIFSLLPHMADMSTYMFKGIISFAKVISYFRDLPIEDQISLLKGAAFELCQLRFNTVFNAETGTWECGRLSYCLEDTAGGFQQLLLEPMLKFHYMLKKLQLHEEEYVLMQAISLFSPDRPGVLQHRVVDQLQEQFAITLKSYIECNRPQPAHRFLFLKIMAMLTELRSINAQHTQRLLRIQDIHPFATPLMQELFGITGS

In experiment [5] the target is Retinoic acid receptor RXR-alpha (Homo sapiens) (UniProt P19793). The experiment can be described thus: ATG_RXRa_TRANS: Attagene TRANS-FACTORIAL HepG2 Assay for human Retinoid X Receptor alpha (RXRa) (AID 2283012). An outline of the steps:
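HepG2 cells transiently transfected with multiplexed GAL4-UAS reporter units and chimeric NR-GAL4 fusions, dosed 24 h. Reporter mRNA measured by RT-PCR, FAM labelling, HpaI digestion and capillary electrophoresis; gain-of-signal fitted relative to DMSO baseline.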

Read-out in experiment [6]: E-selectin (Homo sapiens) (UniProt P16581)
The experiment can be described thus: BSK_3C_Eselectin: BioMAP Diversity Plus: 3C Assay for Eselectin Biomarker Activity (AID 2283015; active means hit-call score of the fitted dose curve at least 0.9, where 1 is the maximum; inactive means score below 0.9;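 further: cell surface E-selectin protein quantified by ELISA 24 h after dosing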). The conditions noted are these: primary human endothelial cells (HUVEC); actives raise or lower the signal. An outline of the steps:
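E-selectin ELISA readout, fitted bidirectionally relative to DMSO, taken 24 h post-dosing in HUVEC cultures of the 3C system. Overt cytotoxicity tracked with sulforhodamine B staining of parallel wells.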

Read-out in experiment [7]: Interleukin-1 alpha (IL1a), IL1A (gene 3552)
The experiment in a line: BSK_BE3C_IL1a: BioMAP Diversity Plus: BE3C Assay for Interleukin-1 alpha (IL1a) Biomarker Activity (AID 2283016; active means hit-call score of the fitted dose curve at least 0.9, where 1 is the maximum; inactive means score below 0.9). As to conditions: primary human bronchial epithelial cells; actives raise or lower the signal. An outline of the steps:
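Human primary bronchial epithelial cells (BE3C system) were dosed with compound and IL-1a measured by ELISA 24 h later. Activity was fitted bidirectionally against DMSO baseline; cytotoxicity was tracked in parallel cultures by SRB total-protein staining.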

Read-out in experiment [8]: Monocyte Chemoattractant Protein-1 (MCP1), CCL2 (gene 6347)
The experiment in a line: BSK_4H_MCP1: BioMAP Diversity Plus: 4H Assay for Monocyte Chemoattractant Protein-1 (MCP1) Biomarker Activity (AID 2283018; active means hit-call score of the fitted dose curve at least 0.9, where 1 is the maximum; inactive means score below 0.9). The conditions noted are these: primary human endothelial cells (HUVEC); actives raise or lower the signal. An outline of the steps: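 Human umbilical vein endothelial cells (4H system) dosed with chemical; MCP-1 measured by ELISA 24 h after dosing. Bidirectional curve fitting against DMSO negative control as baseline; parallel SRB total-protein staining tracks overt cytotoxicity.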

Read-out in experiment [9]: Human Leukocyte Antigen - DR isotype (HLADR), HLA-DRA (gene 3122)
The experiment in a line: BSK_3C_HLADR: BioMAP Diversity Plus: 3C Assay for Human Leukocyte Antigen - DR isotype (HLADR) Biomarker Activity (AID 2283019; active means hit-call score of the fitted dose curve at least 0.9, where 1 is the maximum; inactive means score below 0.9). The conditions noted are these: primary human endothelial cells (HUVEC); actives raise or lower the signal. An outline of the steps:
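Bidirectional fitting against DMSO was applied to the HLA-DR ELISA signal from human umbilical vein endothelial cells, 24 h post-dose. Cytotoxicity came from parallel SRB total-protein staining; 3C proliferation was counted by SRB at 48 h.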

Read-out in experiment [10]: Monokine induced gamma interferon (MIG), CXCL9 (gene 4283)
The experiment in a line: BSK_3C_MIG: BioMAP Diversity Plus: 3C Assay for Monokine induced gamma interferon (MIG) Biomarker Activity (AID 2283021; active means hit-call score of the fitted dose curve at least 0.9, where 1 is the maximum; inactive means score below 0.9). As to conditions: primary human endothelial cells (HUVEC); actives raise or lower the signal. An outline of the steps:
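Primary human umbilical vein endothelial cells in the 3C system were exposed to chemical for 24 h, after which MIG was quantified by ELISA. Activity was fitted bidirectionally against DMSO as negative control and baseline.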

The target of experiment [11] is human Vitamin D Receptor (VDR), VDR (gene 7421) (UniProt P11473). The experiment in a line: ATG_VDR_TRANS: Attagene TRANS-FACTORIAL HepG2 Assay for human Vitamin D Receptor (VDR) (AID 2283022). The method, boiled down:
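Transactivation by an exogenous VDR-Gal4 chimera in transiently transfected HepG2 cells was measured as reporter transcript level 24 hours after chemical treatment. RT-PCR products were analysed by capillary electrophoresis and fitted in the positive direction relative to DMSO.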

Experiment [12] concerns the target human Retinoic Acid Receptor beta (RARb), RARB (gene 5915) (UniProt P10826). The experiment can be described thus: ATG_RARb_TRANS: Attagene TRANS-FACTORIAL HepG2 Assay for human Retinoic Acid Receptor beta (AID 2283004). An outline of the steps: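 Induction of reporter mRNA from a chimeric RARb-Gal4 construct was measured by RT-PCR, FAM labelling, HpaI digestion and capillary electrophoresis. Measurements followed 24 h compound treatment of transiently transfected human HepG2 liver cells, with DMSO as baseline.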

The target in experiment [13] is Retinoic acid receptor alpha (Homo sapiens) (UniProt P10276). The experiment can be described thus: ATG_RARa_TRANS: Attagene TRANS-FACTORIAL HepG2 Assay for human Retinoic Acid Receptor alpha (RARa) (AID 2283005). The method, boiled down:
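HepG2 transiently transfected with multiplex GAL4-UAS reporter units including a human RARa–GAL4 chimera; 24 h compound exposure. Reporter mRNA quantified by RT-PCR, 6-FAM labeling and capillary electrophoresis; gain of signal versus DMSO.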

Experiment [14] has as its target human Retinoic Acid Receptor gamma (RARg), RARG (gene 5916) (UniProt P13631). The experiment in a line: ATG_RARg_TRANS: Attagene TRANS-FACTORIAL HepG2 Assay for human Retinoic Acid Receptor gamma (RARg) (AID 2283009). The method, boiled down: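 HepG2 cells transiently transfected with multiplexed reporter units expressing chimeric RARg-GAL4 and GAL4-UAS-driven reporters; 24 h compound exposure. Reporter mRNA quantified by RT-PCR with fluorescent labelling and capillary electrophoresis; gain-of-signal fitted relative to DMSO baseline.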

Experiment [15] deals with human RAR-related Orphan Receptor gamma (RORg), RORC (gene 6097) (UniProt P51449). The experiment in a line: ATG_RORg_TRANS: Attagene TRANS-FACTORIAL HepG2 Assay for human RAR-related Orphan Receptor gamma (RORg) (AID 2283011). An outline of the steps: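 Reporter transcripts from a transfected RORg-GAL4 chimera in HepG2 cells were quantified 24 h after dosing by RT-PCR, 6-FAM labelling, HpaI digestion and capillary electrophoresis; increases over DMSO baseline were fitted.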
Sequence of human RAR-related Orphan Receptor gamma (RORg), RORC (gene 6097) (P51449 whole entry, looked up, the tested form may be a part): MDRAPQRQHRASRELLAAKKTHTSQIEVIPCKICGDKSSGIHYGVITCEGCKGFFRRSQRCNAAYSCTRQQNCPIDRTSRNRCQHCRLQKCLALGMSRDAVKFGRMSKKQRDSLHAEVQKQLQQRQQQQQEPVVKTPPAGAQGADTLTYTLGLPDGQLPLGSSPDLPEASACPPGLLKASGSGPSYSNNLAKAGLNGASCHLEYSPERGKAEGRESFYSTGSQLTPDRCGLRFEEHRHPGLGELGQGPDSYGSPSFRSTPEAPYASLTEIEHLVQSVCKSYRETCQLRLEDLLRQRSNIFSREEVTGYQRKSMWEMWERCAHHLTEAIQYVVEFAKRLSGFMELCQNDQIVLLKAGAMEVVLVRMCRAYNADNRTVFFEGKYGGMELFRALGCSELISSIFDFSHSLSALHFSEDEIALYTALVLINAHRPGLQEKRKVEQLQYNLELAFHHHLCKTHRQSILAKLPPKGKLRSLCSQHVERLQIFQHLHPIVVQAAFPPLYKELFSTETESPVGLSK

Experiment [16] has as its target human Thyroid Receptor alpha (THRa1), THRA (gene 7067) (UniProt P10827). The experiment in a line: ATG_THRa1_TRANS: Attagene TRANS-FACTORIAL HepG2 Assay for human Thyroid Receptor alpha (THRa1) (AID 2283014). An outline of the steps:
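Transcripts from GAL4-UAS-driven reporters, measured after 24 h compound exposure by RT-PCR plus capillary electrophoresis of 6-FAM-labeled fragments, were fitted for gain of signal relative to DMSO. Cells: transiently transfected HepG2 expressing NR-Gal4 chimeras.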

Experiment [17] addresses human RAR-related Orphan Receptor beta (RORb), RORB (gene 6096) (UniProt Q92753). The experiment can be described thus: ATG_RORb_TRANS: Attagene TRANS-FACTORIAL HepG2 Assay for human RAR-related Orphan Receptor beta (RORb) (AID 2283010). An outline of the steps: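 HepG2 cells were transiently transfected with multiplexed GAL4-UAS reporter units expressing chimeric nuclear receptor–GAL4 proteins, then dosed for 24 h. Reporter mRNA was quantified by RT-PCR with fluorescent labelling and capillary electrophoresis; gain of signal was fitted relative to DMSO.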

Experiment [18] addresses human Retinoid X Receptor beta (RXRb), RXRB (gene 6257) (UniProt P28702). The experiment can be described thus: ATG_RXRb_TRANS: Attagene TRANS-FACTORIAL HepG2 Assay for human Retinoid X Receptor beta (RXRb) (AID 2283013). The method, boiled down:
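HepG2 cells transiently transfected with multiplexed reporter units driven by GAL4-UAS and exogenous chimeric NR-Gal4 proteins; treated 24 h. Reporter mRNA measured by RT-PCR, 6-FAM labelling and capillary electrophoresis; gain-of-signal fitted versus DMSO baseline.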

Inconclusive results are not listed. Activity calls are given as the source filed them. How the source made its calls, unless noted: active means hit-call score of the fitted dose curve at least 0.9, where 1 is the maximum; inconclusive means response in the unintended direction; inactive means score below 0.9.

Sequence of Retinoic acid receptor alpha (Homo sapiens) (P10276 whole entry, looked up, the tested form may be a part): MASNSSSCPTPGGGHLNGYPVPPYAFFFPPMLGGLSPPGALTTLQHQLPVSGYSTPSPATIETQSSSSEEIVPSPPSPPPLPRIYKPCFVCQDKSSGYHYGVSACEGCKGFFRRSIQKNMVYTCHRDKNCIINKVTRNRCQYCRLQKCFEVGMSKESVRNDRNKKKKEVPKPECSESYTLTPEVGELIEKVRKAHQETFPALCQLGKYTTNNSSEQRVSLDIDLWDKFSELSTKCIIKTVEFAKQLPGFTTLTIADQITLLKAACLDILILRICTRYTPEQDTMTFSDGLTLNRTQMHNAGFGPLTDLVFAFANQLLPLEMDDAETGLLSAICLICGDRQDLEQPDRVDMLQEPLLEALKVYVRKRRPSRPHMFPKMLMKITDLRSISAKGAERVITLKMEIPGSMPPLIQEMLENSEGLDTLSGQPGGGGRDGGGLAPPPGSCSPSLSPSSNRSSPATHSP
Sequence of human Thyroid Receptor alpha (THRa1), THRA (gene 7067) (P10827 whole entry, looked up, the tested form may be a part): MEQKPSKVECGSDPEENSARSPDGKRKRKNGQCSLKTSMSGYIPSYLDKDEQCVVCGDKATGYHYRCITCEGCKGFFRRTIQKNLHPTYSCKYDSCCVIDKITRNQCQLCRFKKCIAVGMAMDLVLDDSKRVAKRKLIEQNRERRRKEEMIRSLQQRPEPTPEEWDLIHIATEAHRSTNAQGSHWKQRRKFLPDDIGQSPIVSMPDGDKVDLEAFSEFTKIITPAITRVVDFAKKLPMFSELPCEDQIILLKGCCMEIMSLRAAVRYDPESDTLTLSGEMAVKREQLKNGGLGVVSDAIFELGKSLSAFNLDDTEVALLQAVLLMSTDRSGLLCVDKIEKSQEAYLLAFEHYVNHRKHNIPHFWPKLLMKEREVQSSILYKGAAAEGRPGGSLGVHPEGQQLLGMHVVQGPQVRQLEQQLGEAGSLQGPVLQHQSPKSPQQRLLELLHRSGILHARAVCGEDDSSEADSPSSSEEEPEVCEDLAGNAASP
Sequence of human Retinoic Acid Receptor beta (RARb), RARB (gene 5915) (P10826 whole entry, looked up, the tested form may be a part): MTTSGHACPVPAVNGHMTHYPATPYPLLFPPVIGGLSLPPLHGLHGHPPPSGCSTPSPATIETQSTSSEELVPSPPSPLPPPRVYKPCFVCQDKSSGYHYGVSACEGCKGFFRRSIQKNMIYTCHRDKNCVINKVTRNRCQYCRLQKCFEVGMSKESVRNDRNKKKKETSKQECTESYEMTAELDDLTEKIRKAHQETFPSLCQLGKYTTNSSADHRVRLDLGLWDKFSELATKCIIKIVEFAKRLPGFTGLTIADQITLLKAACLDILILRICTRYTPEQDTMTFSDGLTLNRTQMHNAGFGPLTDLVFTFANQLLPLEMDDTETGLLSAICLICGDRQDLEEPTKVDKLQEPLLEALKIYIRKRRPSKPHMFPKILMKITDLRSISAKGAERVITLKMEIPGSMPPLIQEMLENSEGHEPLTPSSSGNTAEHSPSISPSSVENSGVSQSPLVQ
Sequence of human RAR-related Orphan Receptor beta (RORb), RORB (gene 6096) (Q92753 whole entry, looked up, the tested form may be a part): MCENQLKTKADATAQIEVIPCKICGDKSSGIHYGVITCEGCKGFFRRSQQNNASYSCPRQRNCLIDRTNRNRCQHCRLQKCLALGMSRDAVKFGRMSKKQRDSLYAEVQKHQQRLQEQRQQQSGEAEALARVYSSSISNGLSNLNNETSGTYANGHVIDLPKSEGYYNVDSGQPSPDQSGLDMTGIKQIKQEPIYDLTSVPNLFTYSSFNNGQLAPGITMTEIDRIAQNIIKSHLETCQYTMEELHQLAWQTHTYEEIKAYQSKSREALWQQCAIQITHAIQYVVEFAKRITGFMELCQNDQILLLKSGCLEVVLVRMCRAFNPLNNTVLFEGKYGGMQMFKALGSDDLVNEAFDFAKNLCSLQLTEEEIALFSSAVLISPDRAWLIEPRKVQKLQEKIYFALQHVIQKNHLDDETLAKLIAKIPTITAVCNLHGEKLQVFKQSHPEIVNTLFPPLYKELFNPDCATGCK
Sequence of human Retinoid X Receptor beta (RXRb), RXRB (gene 6257) (P28702 whole entry, looked up, the tested form may be a part): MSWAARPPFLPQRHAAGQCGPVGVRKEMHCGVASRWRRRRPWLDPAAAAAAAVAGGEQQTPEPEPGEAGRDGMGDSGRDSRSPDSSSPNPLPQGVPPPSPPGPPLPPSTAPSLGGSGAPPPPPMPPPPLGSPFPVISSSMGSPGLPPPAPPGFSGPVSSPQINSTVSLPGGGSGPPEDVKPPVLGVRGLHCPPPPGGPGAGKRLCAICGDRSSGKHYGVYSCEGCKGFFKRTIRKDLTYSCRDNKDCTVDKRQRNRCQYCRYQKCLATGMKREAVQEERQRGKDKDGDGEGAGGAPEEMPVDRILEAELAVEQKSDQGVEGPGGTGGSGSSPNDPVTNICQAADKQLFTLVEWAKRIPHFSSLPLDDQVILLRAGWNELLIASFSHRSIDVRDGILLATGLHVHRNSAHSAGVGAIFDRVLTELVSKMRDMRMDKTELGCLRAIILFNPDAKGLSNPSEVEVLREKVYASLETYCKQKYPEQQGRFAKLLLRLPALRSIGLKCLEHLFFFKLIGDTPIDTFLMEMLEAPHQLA
Sequence of human Vitamin D Receptor (VDR), VDR (gene 7421) (P11473 whole entry, looked up, the tested form may be a part): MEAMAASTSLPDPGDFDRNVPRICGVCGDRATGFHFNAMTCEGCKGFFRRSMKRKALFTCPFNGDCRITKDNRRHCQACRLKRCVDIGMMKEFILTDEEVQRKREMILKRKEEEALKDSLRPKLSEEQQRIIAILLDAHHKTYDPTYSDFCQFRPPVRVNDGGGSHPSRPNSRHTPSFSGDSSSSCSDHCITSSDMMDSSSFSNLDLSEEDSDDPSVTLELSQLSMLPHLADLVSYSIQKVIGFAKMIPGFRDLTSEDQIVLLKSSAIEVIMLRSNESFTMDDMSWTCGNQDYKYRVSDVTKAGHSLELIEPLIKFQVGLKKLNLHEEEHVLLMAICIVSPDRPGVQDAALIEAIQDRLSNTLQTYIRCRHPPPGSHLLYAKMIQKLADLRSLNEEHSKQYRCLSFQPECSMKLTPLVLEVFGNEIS
Sequence of Retinoic acid receptor RXR-alpha (Homo sapiens) (P19793 whole entry, looked up, the tested form may be a part): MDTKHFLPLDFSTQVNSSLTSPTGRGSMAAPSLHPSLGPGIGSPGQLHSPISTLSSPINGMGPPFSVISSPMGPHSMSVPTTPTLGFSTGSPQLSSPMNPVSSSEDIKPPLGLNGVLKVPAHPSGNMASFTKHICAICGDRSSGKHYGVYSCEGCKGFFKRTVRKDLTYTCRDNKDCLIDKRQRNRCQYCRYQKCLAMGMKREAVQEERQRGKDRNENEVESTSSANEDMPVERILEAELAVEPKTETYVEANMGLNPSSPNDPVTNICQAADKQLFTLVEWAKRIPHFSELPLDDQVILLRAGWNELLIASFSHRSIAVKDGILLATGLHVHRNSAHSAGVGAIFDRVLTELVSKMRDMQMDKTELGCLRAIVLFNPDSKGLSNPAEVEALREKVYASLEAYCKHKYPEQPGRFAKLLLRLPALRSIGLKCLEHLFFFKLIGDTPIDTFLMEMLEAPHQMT
Sequence of human Retinoic Acid Receptor gamma (RARg), RARG (gene 5916) (P13631 whole entry, looked up, the tested form may be a part): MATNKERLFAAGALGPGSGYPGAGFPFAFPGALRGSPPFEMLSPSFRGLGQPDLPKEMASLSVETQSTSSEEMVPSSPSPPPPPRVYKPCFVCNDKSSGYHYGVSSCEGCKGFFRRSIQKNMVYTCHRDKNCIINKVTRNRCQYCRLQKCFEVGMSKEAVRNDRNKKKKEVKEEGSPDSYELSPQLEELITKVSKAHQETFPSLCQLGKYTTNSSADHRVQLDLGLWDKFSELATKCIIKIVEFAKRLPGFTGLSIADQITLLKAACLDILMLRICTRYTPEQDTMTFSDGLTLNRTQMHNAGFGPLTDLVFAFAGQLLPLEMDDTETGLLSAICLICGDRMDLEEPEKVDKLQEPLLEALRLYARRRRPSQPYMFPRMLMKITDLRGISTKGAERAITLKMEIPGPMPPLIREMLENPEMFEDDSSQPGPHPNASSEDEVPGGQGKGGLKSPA

In general, AC50 refers to the concentration giving half of the maximal activity seen. On to `O=S(=O)(c1ccc(Cl)cc1)c1cc(Cl)c(Cl)cc1Cl`, for which the result in experiment [1], in experiment [5], in [6], in [7], in experiment [8] and in [10] was inactive. The compound was classed as inactive in experiment [11]. The AC50 was 5.2 µM (active) in experiment [2], 7.66 µM (active) in experiment [3], 1.25 µM (active) in experiment [4] and 5.27 µM (active) in experiment [9].

Consider `C=CCOC(N)=O`, for which the outcome in experiment [12], in [13], in [3], in experiment [14], in experiment [15] and in experiment [16] was inactive. The call in experiment [11] was inactive.

For the compound `CCOC(=O)Cc1ccccc1`, the call in experiment [12], in experiment [3], in experiment [17], in experiment [5], in [16] and in experiment [11] was inactive.

Consider `COc1ccc([N+](=O)[O-])cc1O`, for which the compound was called inactive in [12], in experiment [3], in [14], in experiment [17], in experiment [18] and in experiment [16].

`CCCCC(CC)COC(=O)Cl` (stereo unspecified): the compound was classed as inactive in [12], in experiment [13], in [3], in experiment [14] and in [18].

For `O=C(CBr)c1ccc(O)cc1`, the outcome in [12], in experiment [3], in [4], in experiment [15] and in experiment [11] was inactive.

In the case of `COCCl`, the compound was called inactive in [12], in [3], in experiment [4], in experiment [15], in experiment [5] and in experiment [16]. Besides, in experiment [11], the compound was called inactive.

`Cc1cc(C(F)(C(F)(F)F)C(F)(F)F)ccc1NC(=O)c1cccc(I)c1C(=O)NC(C)(C)CS(C)(=O)=O`: the result in [12], in experiment [13], in experiment [14] and in experiment [5] was inactive. Also, in experiment [4], the AC50 is 1.13 µM (active).

For `N#Cc1ccncc1`, the outcome in experiment [12], in experiment [13], in experiment [4], in experiment [14], in [17] and in experiment [5] was inactive. In addition, the call in experiment [18], in experiment [16] and in experiment [11] was inactive.
